Drawing on PubChem BioAssay (NCI), this text covers growth for 14 compounds.

Test systems include SN12C renal; UO-31 renal; TK-10 renal; ACHN renal; CAKI-1 renal; A498 renal; MOLT-4 leukemia; SR leukemia; CCRF-CEM leukemia.
Common to all, as to assay: NCI-60 one-dose screen, 48 h (100 = growth as untreated, 0 = no growth, -100 = all killed)
Holding throughout (details): 10 µM unless noted

This is part of a sample that, as a whole, favours compounds with a hit. Of some 83,000 tested, about 20% had one in any assay.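 96-well plates, one dose, 48 hours. Percent growth reported; active if below 10.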 Unmarked numbers belong to inactive results. Calls of active or inactive are those of the source.

As for `C[C@]12CC[C@@H]3c4ccc(O)c([N+](=O)[O-])c4CC[C@H]3[C@@H]1CC[C@@H]2NS(=O)(=O)c1cccc(Br)c1`, the growth in the assay with SN12C renal was 21.4%; with UO-31 renal it was 3.61% (active); in the assay on TK-10 renal it was 42.8%; with ACHN renal it was 24.4%; in the assay on CAKI-1 renal, 17.8%; with A498 renal it was 54.2%. Besides, the growth with MOLT-4 leukemia is 18.2%; in the assay on SR leukemia, -12.1% (active).
For `O=C(Nc1cccc(-n2cc(-c3ccncc3)c(-c3ccc(O)c(Cl)c3)n2)c1)Nc1ccc(Cl)c(C(F)(F)F)c1`, the growth is 9.97% (active) in the assay with SN12C renal; -18.9% (active) in the assay on UO-31 renal; -15% (active) with TK-10 renal; 10.7% with ACHN renal; -30.9% (active) with CAKI-1 renal; 37.6% in the assay with A498 renal. The growth was 1.32% (active) in the assay on CCRF-CEM leukemia and 3.22% (active) in the assay on SR leukemia.
In the case of `CCC(C)CC(C)C(=O)c1c(O)ccn(OC)c1=O` (stereo not drawn), the growth in the assay on SN12C renal was 69.7%; with UO-31 renal, 58.3%; in the assay on TK-10 renal it was 98.7%; in the assay with ACHN renal it was 46.1%; with CAKI-1 renal, 92.9%; in the assay on A498 renal, 98.7%. In addition, the growth in the assay on CCRF-CEM leukemia was 39.8%; in the assay with MOLT-4 leukemia it was 68.1%; with SR leukemia it was 47.1%.
`S=C1SCN(Cc2ccccc2)CN1Cc1ccco1`: the growth in the assay on SN12C renal was 93.5%; with UO-31 renal, 78.6%; in the assay with TK-10 renal, 28.7%; in the assay with ACHN renal, 107%; in the assay on CAKI-1 renal, 96.7%; with A498 renal, 99%. Also, the growth with CCRF-CEM leukemia was 10.8%; with MOLT-4 leukemia it was 51.6%; in the assay with SR leukemia it was 22%.
As to `Clc1ncn[nH]1`, the growth in the assay on SN12C renal is 103%; in the assay with UO-31 renal it was 89.9%; in the assay on TK-10 renal, 93.8%; with ACHN renal it was 98.3%; with CAKI-1 renal it was 92.5%; in the assay with A498 renal, 106%. Besides, the growth in the assay on CCRF-CEM leukemia is 103%; in the assay with MOLT-4 leukemia, 105%; with SR leukemia, 94%.
In the case of `COc1ccc(Nc2nccc(N3CCN(c4c5ccc(Cl)cc5nc5ccc(OC)cc45)CC3)n2)cc1`, the growth is 68.5% with SN12C renal; 47.5% in the assay with UO-31 renal; 59.2% in the assay with TK-10 renal; 57.8% in the assay with ACHN renal; 71.5% with CAKI-1 renal; 62.9% in the assay on A498 renal. The growth in the assay on CCRF-CEM leukemia was 4.07% (active); in the assay on MOLT-4 leukemia, -2.31% (active); with SR leukemia, 21.1%.
For the compound `O=C1NCN(c2ccccc2)C12CCN(CCCC(c1ccc(F)cc1)c1ccc(F)cc1)CC2`, the growth in the assay on SN12C renal was 60.5%; with UO-31 renal, 26.1%; with TK-10 renal, 66.1%; in the assay with ACHN renal, 61.7%; in the assay with CAKI-1 renal, 76.8%; with A498 renal, 57.7%. The growth was 94.4% in the assay with CCRF-CEM leukemia, 34.3% in the assay on MOLT-4 leukemia and 8.54% (active) in the assay on SR leukemia.
`O=C1/C(=C/c2ccc([N+](=O)[O-])o2)Oc2ccc(Br)cc21`: the growth was 40.3% in the assay on SN12C renal; -18.6% (active) in the assay with UO-31 renal; -28.5% (active) in the assay with TK-10 renal; 1.25% (active) in the assay on ACHN renal; 74% in the assay with CAKI-1 renal; 113% with A498 renal. The results for the growth in the assay with CCRF-CEM leukemia, in the assay with MOLT-4 leukemia and in the assay with SR leukemia were 66.2%, 1.28% (active) and 8.8% (active), respectively.
As for `NNC(=O)NO`, the growth in the assay on SN12C renal is 106%; with UO-31 renal it was 69.8%; with TK-10 renal, 94%; in the assay on ACHN renal, 105%; in the assay with CAKI-1 renal, 106%; in the assay on A498 renal it was 114%. The growth with CCRF-CEM leukemia is 95.8%; in the assay on MOLT-4 leukemia it was 91.6%; with SR leukemia, 95.8%.
Regarding `COc1cccc2c1O/C(=C\c1c([N+](=O)[O-])ncn1C)C2=O`, the growth was 104% with SN12C renal; 78.7% in the assay on UO-31 renal; 109% in the assay on TK-10 renal; 89% in the assay with ACHN renal; 92.8% in the assay with CAKI-1 renal; 100% with A498 renal. Also, the growth with CCRF-CEM leukemia was -7.36% (active); in the assay with MOLT-4 leukemia it was 85.3%; in the assay with SR leukemia, 62.8%.
As for `O=C(O)c1ccc(NC(=O)c2ccc(Nc3ccnc(C(F)(F)F)c3)cc2)cc1`, the growth was 104% in the assay with SN12C renal; 84.5% in the assay with UO-31 renal; 105% in the assay on TK-10 renal; 98.9% in the assay on ACHN renal; 108% in the assay with CAKI-1 renal; 105% in the assay with A498 renal. The growth is 120% with CCRF-CEM leukemia, 94.5% with MOLT-4 leukemia and 90% with SR leukemia.
Take `COc1ccc(-c2noc(N)c2-c2cc(OC)c3c(c2)OCO3)cc1`: the growth was 35.8% with SN12C renal; 52.2% in the assay on UO-31 renal; 39% in the assay on TK-10 renal; 40.8% in the assay with ACHN renal; 32.7% in the assay on CAKI-1 renal; 5.26% (active) with CCRF-CEM leukemia. Besides, the growth was 18.4% with MOLT-4 leukemia and -25.8% (active) in the assay with SR leukemia.
For `O=C1C(Cl)=C(N=Nc2c(Cl)c(O)c3ccccc3c2O)C(=O)c2ccccc21`, the growth in the assay on SN12C renal was 71.8%; with UO-31 renal, 70.4%; with TK-10 renal it was 116%; in the assay with ACHN renal it was 77%; with CAKI-1 renal it was 88.9%; in the assay on A498 renal it was 63.6%. In addition, the results for the growth with CCRF-CEM leukemia, in the assay with MOLT-4 leukemia and with SR leukemia were 43.5%, 62.1% and 34.9%, respectively.
On to `O=[N+]([O-])c1cnc(Sc2ccncn2)c([N+](=O)[O-])c1`, for which the growth was 96.9% in the assay on SN12C renal; 48.8% with UO-31 renal; -37.8% (active) in the assay on TK-10 renal; -29.6% (active) in the assay on ACHN renal; 64.9% in the assay on CAKI-1 renal; 87% in the assay on A498 renal. Moreover, the growth with CCRF-CEM leukemia is -49.2% (active); in the assay on MOLT-4 leukemia it was -41.2% (active); in the assay with SR leukemia, 11.8%.
